# From PubChem BioAssay (EPA / NIEHS)
# The source made the active and inactive calls. How the source made its calls: active means hit-call score of the fitted dose curve at least 0.9, where 1 is the maximum; inactive means score below 0.9.
# Biological target: Bile acid receptor (Homo sapiens) (UniProt Q96RI1)
# Assay: ATG_IR1_CIS: Attagene CIS-FACTORIAL HepG2 Assay for human Nuclear Receptor Subfamily 1 Group H Member 4 (NR1H4), IR1 submotif (AID 2282946)
# Settings: IR1 reporter transcription, actives raise or lower the signal
# How it was run: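 Readout: reporter transcript levels by RT-PCR with fluorescent capillary electrophoresis, from HepG2 cells transiently transfected with multiplexed cis-regulated reporters and dosed 24 h. Gain- or loss-of-signal fitted versus DMSO negative control.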
# Bile acid receptor (Homo sapiens), sequence (Q96RI1 whole entry, looked up): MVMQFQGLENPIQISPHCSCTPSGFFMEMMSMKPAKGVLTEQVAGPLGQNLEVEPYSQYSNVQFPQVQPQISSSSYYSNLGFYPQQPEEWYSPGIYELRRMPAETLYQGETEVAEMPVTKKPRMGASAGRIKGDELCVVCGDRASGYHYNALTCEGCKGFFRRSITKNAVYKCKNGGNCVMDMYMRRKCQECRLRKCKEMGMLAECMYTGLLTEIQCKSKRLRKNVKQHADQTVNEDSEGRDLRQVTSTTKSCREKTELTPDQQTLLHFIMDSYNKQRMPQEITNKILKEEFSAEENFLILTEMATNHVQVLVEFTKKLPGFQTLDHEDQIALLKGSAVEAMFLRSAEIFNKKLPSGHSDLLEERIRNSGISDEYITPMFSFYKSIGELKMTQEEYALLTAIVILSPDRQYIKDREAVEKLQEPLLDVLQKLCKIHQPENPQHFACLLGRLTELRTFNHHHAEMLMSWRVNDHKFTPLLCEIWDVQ
SMILES,outcome,AC50
COCC(=O)N(c1c(C)cccc1C)[C@H](C)C(=O)OC,inactive,
C=CC(=O)[O][Sn]([CH2]CCC)([CH2]CCC)[CH2]CCC,,0.0956 µM (active)
Cc1cccc(OP(=O)(Oc2cccc(C)c2)Oc2cccc(C)c2)c1,inactive,
COc1ccc([N+](=O)[O-])cc1O,inactive,
CCOP(=S)(OCC)SCS(=O)(=O)C(C)(C)C,,34.8 µM (active)
COc1nn(C(=O)NS(=O)(=O)c2ccccc2OC(F)(F)F)c(=O)n1C,inactive,
CC(C)[N+](=O)[O-],inactive,
CC1(C)[C@H](C(=O)O[C@H](C#N)c2cccc(Oc3ccccc3)c2)[C@@H]1/C=C(\Cl)C(F)(F)F,inactive,
C=C(C)[C@@H]1CC=C(C=O)CC1,inactive,
Brc1ccc(Br)cc1,inactive,
C[N+](C)(C)Cc1ccccc1,inactive,
OC(Cc1ccccc1Cl)(Cn1[nH]cnc1=S)C1(Cl)CC1 (stereo not given),inactive,
C=CC(F)(C(F)(F)F)C(F)(F)C(F)(F)F (stereo not given),inactive,
O=C(CBr)c1ccc(O)cc1,inactive,
C#CCOC(=O)/C=C(C)/C=C/CC(C)CCCC(C)C (stereo not given),inactive,
